In the library only some 4.1% were active in any assay of this set; here they are far more common.
NALP1 yeast inh: inhibitors of NALP1 inflammasome in yeast. S. cerevisiae NALP1/ASC/caspase-1 growth, X-gal OD620, 72 h. 280,000 tested, 0.61% active. inhibition, % at 10 µM; in the data active = inhibition mostly above about 24%, no sharp cut-off; inactive = mostly below about 32%
NALP3 yeast inh: inhibitors of NALP3 inflammasome in yeast; Yeast reconstituted NLRP3/ASC/caspase-1, beta-gal luminescence, 24 h; inhibition, % at 10 µM; 330,000 tested, 0.39% active;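 active = inhibition of 50% or more; inactive = inhibition below 50%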;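 also: plate controls were induced DMSO wells for no effect and uninduced yeast grown without galactose for full effect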
tim23-1 inh: inhibits growth of tim23-1 mutant yeast. AID 463212. S. cerevisiae tim23-1 growth, BacTiter-Glo luminescence, 24 h. inhibition, % at 20 µM. 330,000 tested, 1.3% active;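 active = growth inhibition of the mutant yeast at or above 50%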;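 also: temperature-sensitive mutant grown at 25 °C; plate controls were DMSO-treated mutant yeast for no effect and medium wells lacking yeast for full effect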
TIM10 inh: inhibits growth of TIM10 yeast strain; inhibition, % at 10 µM; 330,000 tested, 1.4% active; S. cerevisiae TIM10 strain growth, BacTiter-Glo luminescence, 24 h;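 active = inhibition of 40% or more at the single tested concentration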;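 also: wild-type TIM10 isogenic control strain grown at permissive 25 °C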
PfHsp90 set2: reduces growth (ATP signal) of yeast expressing P. falciparum Hsp90. S. cerevisiae expressing PfHsp90, BacTiter-Glo ATP, 48 h; yeast lacking PDR1 and PDR3 efflux regulators. inhibition, % at 9.4 µM. 310,000 tested, 0.32% active;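 active = every replicate shows inhibition above about 80%, whatever the replicate mean, limit read from the data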;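 also: 0% = DMSO neutral controls and 100% = 20 µM radicicol positive controls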
tim10-1 inh: inhibits growth of tim10-1 mutant yeast. S. cerevisiae tim10-1 ts strain growth, BacTiter-Glo, 24 h. inhibition, % at 20 µM. 330,000 tested, 2.2% active;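 active = inhibition of at least 40%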;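 also: mutant grown at 25 °C; 0% = DMSO wells with yeast and 100% = wells holding no yeast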
tim23-1 confirm: confirmation of tim23-1 mutant yeast growth inhibitors; AID 463218; inhibition, % at 20 µM; 4,400 tested, 83% active; shares compounds with tim23-1 inh; S. cerevisiae tim23-1 growth, BacTiter-Glo luminescence, 24 h;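 active = inhibition above about 39% in either of two replicate wells at 20 µM, limit read from the data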;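 also: temperature-sensitive tim23-1 mutant grown at 25 °C; 0% = DMSO wells with yeast and 100% = medium wells without yeast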
Numbers without * were called inactive; / = no result shown.

SMILES	NALP1 yeast inh	NALP3 yeast inh	tim23-1 inh	TIM10 inh	PfHsp90 set2	tim10-1 inh	tim23-1 confirm
CC(C(=O)Nc1ccccn1)N1C(=O)c2ccccc2S1(=O)=O (stereo not given)	/	9	-12	6	16	-9	/
CC(C)c1nc2c(c(=O)c3ccccc3n2C)c(=O)n1CCc1ccccc1	16	42	59*	38	/	23	38
O=C(c1cc(-c2cccs2)on1)N1CCOCC1	-30	31	8	10	5	4	/
CCn1c(CN(C)c2ccccc2)nc2ccccc21	12	26	23	2	1	12	/
Nc1ncnc2c1ncn2[C@@H]1O[C@H](CO)C[C@H]1O	/	21	60*	-6	9	26	65*
CCOc1ccccc1NC(=O)C(=O)N/N=C/c1cc(Br)ccc1O	-4	1	59*	18	-7	25	51*
Oc1c(Cl)cc(CN2CCOCC2)c2cccnc12	/	-16	51*	15	/	26	39
C=CCOc1ccc(C2=NOC(C(=O)Nc3ccc4c(c3)OCCO4)C2)cc1 (stereo not given)	8	36	27	-23	-11	20	/
Cc1cccc(C2=NN(c3ccccc3)[C@@H](C(=O)N3CCOC3=O)[C@@H]2C)c1	/	/	39	9	-9	15	/
CS(=O)(=O)NCCNc1ncc(C(F)(F)F)cc1Cl	-28	26	8	-6	-17	4	/
C=CCn1cccc(C(=O)Nc2ccc(Cl)cc2)c1=O	2	8	53*	18	-32	22	21
O=c1oc2ccccc2c(Nc2ccccc2O)c1[N+](=O)[O-]	-6	20	-13	9	-7	11	/
O=C1OCCN1C(=O)[C@H]1[C@H](c2ccc(F)cc2)C(c2ccccc2)=NN1c1ccccc1	/	/	72*	-3	0	16	27
C=CCN1C(=O)/C(=C/C(=O)OC)S/C1=N\NC(=O)c1ccccc1	-4	9	59*	22	/	22	38*
CCc1cccc(C)c1NC(=O)C1CCCN1C(=O)NCc1ccccc1 (stereo not given)	15	3	-5	-14	-21	9	/
CCCC(O)(c1ccc(Cl)cc1)C(CN1CCOCC1)c1ccc(Cl)cc1 (stereo not given)	20	5	57*	29	-9	-3	-9
O=C(COC(=O)c1ncc(Cl)c(Cl)c1Cl)Nc1cccnc1Cl	/	13	0	-5	/	3	/
COc1cc(/C=C(\C#N)C(=O)N2CCc3ccccc32)ccc1O	/	-21	55*	13	3	30	60*
O=C(Nc1cccc([N+](=O)[O-])c1)Nc1cnccn1	7	4	12	-1	14	3	/
CCOc1ccc2ncc(S(=O)(=O)c3ccccc3)c(N3CCN(c4ccc(OC)cc4)CC3)c2c1	30	24	-7	16	8	2	/
CCOC(=O)CN1C(=O)CC(c2ccc([N+](=O)[O-])cc2)C1=O (stereo not given)	1	3	66*	21	-8	34	66*
CC(NC(=S)NC(=O)c1ccccc1)c1ccccc1 (stereo not given)	/	4	50*	1	7	28	42*
Cc1ccc(-c2nc3n(n2)Cc2ccccc2-3)cc1	-11	20	54*	20	10	14	50*
Oc1ccc(Cl)cc1CNCc1ccc(Cl)cc1	/	21	60*	10	-10	17	38*
COc1ccc(C(C)=O)cc1Cn1nc(C)c([N+](=O)[O-])c1C	-32	8	18	10	-15	13	/
CCOC(=O)Nc1cccc(NC(=O)c2ccccc2F)c1	3	15	55*	14	5	-30	63*
N#C/C(=C\c1ccc(OCc2ccccc2)cc1)C(N)=O	7	13	63*	6	9	34	52*

Bioassay records (PubChem BioAssay)
